Compound activity as filed in PubChem BioAssay.
Rows were chosen to be rich in hits. Some 5% of all compounds tested hit in one or more screens of this group.
Vaccinia mCherry – inhibitors of vaccinia virus infection (mCherry reporter signal) | Vaccinia virus mCherry reporter infection, fluorescence | hit rate 0.63% among 310,000 | Potency, µM (doses to about 36.5 µM), inactives show at the top dose activity change, negative = inhibition, hits mostly inhibitors | AID 720579; calls by dose curve; tested in A549 cells; note: potency is the fitted concentration of half-maximal effect; % is set by controls: 0 for no effect and ±100 for the full control effect; nearly all actives have a fitted effect of over 35% in size
HCMV antiviral – blocks human cytomegalovirus replication; HFF cells, HCMV-luciferase reporter, 72 h; hits give low values; hit rate 4.5% among 410,000; activity change, negative = inhibition, % at 57.5 µM; in the data active = activity change below about -60%; inconclusive = no clear call, values can overlap the other calls; inactive = above about -39%; note: % is set by controls: 0 for no effect and ±100 for the full control effect
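HFF cells seeded 16 h at 37C, treated with compounds, infected with luciferase-reporter HCMV at MOI 1 PFU/cell; luciferase read at 72 h post infection, normalized to buffer-only and Salinomycin controls.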
TbPYK inhibitor – inhibitors of Trypanosoma brucei pyruvate kinase | AID 624173 | Q57TT1 | TbPYK enzyme, Kinase-Glo Plus ATP luminescence, 45 min | Potency, µM (doses to about 76.8 µM), inactives show at the top dose activity, negative = inhibition, hits mostly inhibitors | hit rate 0.12% among 410,000; note: potency is the fitted concentration of half-maximal effect; % is set by controls: 0 for no effect and ±100 for the full control effect; nearly all actives have a fitted effect of over 50% in size
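Screened from lowest to highest concentration, compounds were pinned into TbPYK/substrate mixtures, and ADP (130 uM final) was added. Plates sat at room temperature for 45 min prior to Kinase-Glo Plus detection by luminescence.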
LmPK inhibitor – blocks Leishmania mexicana pyruvate kinase activity; Q27686; purified LmPK, Kinase-Glo ATP luminescence, 1 h; AID 1721; hit rate 0.37% among 290,000; Potency, µM (doses to about 57.5 µM), without a hit: at the highest dose activity change, negative = inhibition, most hits filed as inhibitors; note: potency is the fitted concentration of half-maximal effect; % is set by controls: 0 for no effect and ±100 for the full control effect
Target sequence (Q27686 whole entry, looked up): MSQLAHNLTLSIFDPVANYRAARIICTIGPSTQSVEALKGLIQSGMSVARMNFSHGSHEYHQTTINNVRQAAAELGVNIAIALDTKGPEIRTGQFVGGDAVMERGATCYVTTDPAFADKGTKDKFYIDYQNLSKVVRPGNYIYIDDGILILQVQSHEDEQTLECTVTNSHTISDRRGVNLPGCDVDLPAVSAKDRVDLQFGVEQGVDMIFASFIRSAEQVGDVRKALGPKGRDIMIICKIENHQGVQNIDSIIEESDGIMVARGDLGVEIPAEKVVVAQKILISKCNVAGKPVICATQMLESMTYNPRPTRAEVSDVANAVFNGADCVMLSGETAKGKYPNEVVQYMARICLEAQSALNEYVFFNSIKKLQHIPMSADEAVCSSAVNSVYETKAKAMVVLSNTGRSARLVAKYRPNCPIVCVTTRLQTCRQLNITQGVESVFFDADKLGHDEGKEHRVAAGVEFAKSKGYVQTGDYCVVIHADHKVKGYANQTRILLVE
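0.1 nM LmPK, 0.5 mM PEP, 0.1 mM ADP; 50 mM imidazole pH 7.2, 7 mM MgCl2, 50 mM KCl; 1 h RT. Kinase-Glo luminescence readout, normalized to no-enzyme (full inhibition) and uninhibited wells.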
Vaccinia Venus – vaccinia inhibition (Venus reporter). Vaccinia virus Venus reporter expression, fluorescence. Potency, µM (highest dose often 36.5 µM), without a hit: at the highest dose activity change, negative = inhibition, usual class: inhibitors. hit rate 0.46% among 330,000; calls by dose curve; tested in A549 cells; note: potency is the fitted concentration of half-maximal effect; % is set by controls: 0 for no effect and ±100 for the full control effect; nearly all actives have a fitted effect of over 30% in size
LmPK confirm – Inhibits Leishmania mexicana pyruvate kinase, confirmation | shares compounds with LmPK inhibitor | purified LmPK, Kinase-Glo ATP luminescence, 1 h | Potency, µM (highest dose often 57.5 µM), for the others: at the highest dose activity change, negative = inhibition, actives largely listed as inhibitors | hit rate 40% among 150 | AID 2559;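 active = compounds giving a full or partial concentration-response curve, as inhibitors or activators; inconclusive = weak, top-dose-only or unclear curve responses; inactive = no response at any tested dose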
* hit, by the source's call; i = inactive; ? = inconclusive; . = not tested or not shown. Unless noted, calls come from the whole dose curve; as a rule, active = well fitted curve in the direction sought with a large enough effect; inconclusive = small, poorly fitted or top-dose-only effect, or another doubt; inactive = no such curve, though single readings can be large; an effect the other way counts as inactive or inconclusive.

SMILES	Vaccinia mCherry	HCMV antiviral	TbPYK inhibitor	LmPK inhibitor	Vaccinia Venus	others
COc1ccc(NC(=O)c2cc(S(=O)(=O)N3CCCC3)oc2C)cc1	.	-65*	-15%	4%	.
NC(=O)[C@H]1CC2(CC(c3cccc(NC(=O)COc4ccc(Cl)cc4)c3)=NO2)CN1C(=O)Cc1ccc([N+](=O)[O-])cc1 (stereo partly specified)	?	-78*	-3%	-1%	?
COc1ccc(-c2csc(NC(=O)c3ccccc3NS(=O)(=O)c3ccc(C)cc3)n2)cc1	11µM*	-96*	2%	2%	?
CCOc1ccc(NC(=O)COC(=O)c2n[nH]c3ccccc23)cc1	-1%	76	1%	.	1%
COC(=O)c1ccc2c(=O)n(Cc3ccco3)c(SCC(=O)Nc3ccccc3Cl)nc2c1	.	-2	-6%	2%	.
NC(=O)c1ncn2c(=O)n(CCCl)nnc12	.	-31	.	.	.
Cc1ccc(C)c(/C(O)=C2/C(=O)C(=O)N(CCN3CCOCC3)C2c2ccco2)c1 (stereo unspecified)	-14%	-23	4%	2%	-10%	LmPK confirm=10%
CCn1cc(CN2CCCC(C(=O)c3ccc(-c4ccccc4)cc3)C2)cn1 (stereo unspecified)	i	-61*	-6%	-1%	-19%
Cc1ccnc(N2C(=O)c3ccccc3C2=O)c1	-14%	-1	-1%	-6%	-10%	LmPK confirm=-14%
Cc1cccc2c1-c1sc(C(=O)NCCc3ccc(Cl)cc3)cc1CO2	?	-87*	-5%	.	?
O=C1c2ccccc2C(=O)C1c1ccnc2ccccc12	-15%	-17	-14%	7.1µM*	2%	LmPK confirm=?
COC(=O)CSC1=NS(=O)(=O)c2ccccc21	i	.	22µM*	5µM*	-19%	LmPK confirm=?
CCn1c(-c2ccccc2Cl)nn(CC(=O)Nc2ccc(OC)cc2)c1=S	.	-20	0%	-5%	?	LmPK confirm=11%
COC(=O)c1ccc(N2C(c3ccsc3)=Cc3cc4c(cc3C2CC(=O)c2ccco2)OCO4)cc1 (stereo unspecified)	27%	-69*	1%	.	-5%
Cc1ccc(/C(N)=N/OC(=O)N2c3ccccc3Sc3ccccc32)cc1	14%	-19	-6%	.	0%
O=C(NCC(c1ccco1)N1CCCC1)c1sc2cc(F)ccc2c1Cl (stereo unspecified)	-28%	?	0%	.	-4%
Cc1cccc(C(=O)n2c(=S)nc3ccccn32)c1	-20%	.	-20%	13µM*	?
Cc1cc(O)c(C)c(O)c1/C=N/NC(=O)c1cccnc1	?	-97*	-5%	-8%	-23%
COc1cccc(-c2nc3ccccc3s2)c1	.	225	-19%	10µM*	-10%	LmPK confirm=?
O=C(COC(=O)c1cc[n+]([O-])cc1)Nc1ccc([N+](=O)[O-])cc1Cl	?	-3	5%	-4%	0%
O=C(CN1C(=O)COc2ccc(S(=O)(=O)Nc3ccccc3)cc21)NCc1ccccc1Cl	-12%	-106*	0%	.	-4%
O=C(Nc1ccc(Cl)cc1)Nc1cc([N+](=O)[O-])ccc1F	-3%	-79*	2%	-2%	-10%
c1ccc(OCCCc2nc(-c3ccncc3)no2)cc1	-11%	-6	-3%	-1%	-10%
CC[C@]12c3[nH]c4ccc(Cl)cc4c3CCN1C(=O)[C@@H](CC(=O)NCC13CC4CC(CC(C4)C1)C3)C[C@@H]2C(=O)N1CCN(C(=O)C2CC2)CC1	-20%	-26	-2%	.	10µM*
C(=C\c1ccc2ccccc2n1)/c1ccc2ccccc2n1	-6%	.	.	.	-4%
SMILES	Vaccinia mCherry	HCMV antiviral	TbPYK inhibitor	LmPK inhibitor	Vaccinia Venus	others
Cc1cccc(C(=O)NC2CCN(C(=S)NCc3ccco3)CC2)c1	-3%	-9	-4%	-8%	-11%	LmPK confirm=-1%
CCOc1ccc(-c2ccc(NS(=O)(=O)c3ccc([N+](=O)[O-])cc3)cc2)nn1	.	?	2%	-3%	.
CCOC(=O)C(C(C)=O)c1c(Br)c(O)c(O)c2c(C(=O)c3ccc(C)cc3)coc12 (stereo unspecified)	13µM*	-96*	-18%	5.6µM*	13µM*	LmPK confirm=-7%
CCc1ccn2cc(-c3ccc4c(c3)OCO4)nc2c1	-22%	-78*	?	14µM*	-17%
S=C(Nc1ccccc1)N1CCN(C(=S)c2ccccc2)CC1	-26%	-102*	-11%	0%	-7%
CCOC(=O)c1nnn(-c2nonc2N)c1-c1ccc(C)cc1	.	-25	-1%	7%	-18%	LmPK confirm=5%
